A selection: hits, their analogues and other compounds. The true share with any hit is near 7.3%.
Luc counter: blocks Kinase-Glo luciferase, a counter-screen artifact; Q27757; Kinase-Glo luciferase, ATP luminescence, 8 min; Potency, µM (top dose mostly 38.3 µM), for the others: at the highest dose activity change, negative = inhibition, most hits filed as inhibitors; 0.28% of 200,000 active; AID 1379; note: % is set by controls: 0 for no effect and ±100 for the full control effect; nearly all actives have a fitted effect of over 60% in size
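Luminescence was the read-out, taken after 8-minute incubation at ambient temperature. Luciferase turned over luciferin with 10 uM ATP in imidazole pH 7.2 buffer containing KCl, MgCl2, Tween 20 and BSA.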
ELG1 genotox: inducers of genotoxicity in HEK293T ELG1-luciferase cells; 1.3% of 330,000 active; AID 504466; HEK293T ELG1-luciferase reporter, luminescence, 16 h; Potency, µM (series often up to 46 µM), without a hit: at the top dose activity change, positive = activation, hits mostly activators; note: % of control where 0% means no effect; nearly all actives have a fitted effect of over 60% in size
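Reporter readout depends on ELG1 protein level, which increases with genetic stress. After 16 hr compound exposure at 37 °C, luciferase activity was quantified using ONE-Glo.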
NPC1 promoter act: activators of NPC1 promoter | Huh7 NPC1 promoter luciferase reporter, 24 h | Potency, µM (series often up to 9.22 µM), inactives show top-dose activation, most hits filed as activators | 2.4% of 320,000 active | AID 485313; note: % of control where 0% means no effect; nearly all actives have a fitted effect of over 60% in size
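In 1536-well qHTS, Huh7 cells harboring an NPC1 promoter–luciferase construct received compound for 24 h; activation was quantified by luminescence following luciferase reagent addition.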
Rab9 promoter act: activators of Rab9 promoter | Huh7 Rab9 promoter-luciferase reporter, luminescence, 24 h | Potency, µM (series often up to 9.22 µM), for inactives: top-dose activation, negative = inhibition, hits mostly activators | 2.8% of 320,000 active | AID 485297; note: % of control where 0% means no effect; nearly all actives have a fitted effect of over 60% in size
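Luciferase signal after 10 min detection reagent at ambient indicates Rab9 promoter upregulation; stably transfected Huh7 cells were treated 24 h with compound in DMSO at 37 °C, 5% CO2.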
FLuc counter: counter-screen for miR-21 project: firefly luciferase inhibitors or activators; P08659; purified FLuc, Km substrates, luminescence inhibition; Potency, µM (top dose mostly 57.5 µM), inactives show at the highest dose activity change, negative = inhibition, actives largely listed as inhibitors; 6.9% of 360,000 active; AID 588342;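 note: plate controls were vehicle for no effect and reference inhibitor for full effect; nearly all actives have a fitted effect of over 55% in size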
Target sequence (P08659 whole entry, looked up): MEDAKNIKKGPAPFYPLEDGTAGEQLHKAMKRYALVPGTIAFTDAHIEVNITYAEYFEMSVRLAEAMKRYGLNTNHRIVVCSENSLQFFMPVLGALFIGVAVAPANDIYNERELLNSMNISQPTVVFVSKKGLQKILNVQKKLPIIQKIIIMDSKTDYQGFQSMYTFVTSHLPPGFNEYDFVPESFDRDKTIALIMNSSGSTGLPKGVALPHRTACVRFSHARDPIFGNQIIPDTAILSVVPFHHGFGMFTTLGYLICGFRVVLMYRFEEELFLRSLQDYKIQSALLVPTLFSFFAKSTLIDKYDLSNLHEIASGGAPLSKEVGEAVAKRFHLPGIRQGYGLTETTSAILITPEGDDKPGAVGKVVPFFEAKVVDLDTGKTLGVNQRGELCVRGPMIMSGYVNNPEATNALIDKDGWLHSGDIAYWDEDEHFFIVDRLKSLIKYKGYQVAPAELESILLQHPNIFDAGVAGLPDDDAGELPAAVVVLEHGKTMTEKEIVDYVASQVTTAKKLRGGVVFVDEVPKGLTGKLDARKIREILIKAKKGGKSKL
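Purified P. pyralis luciferase, 10 nM final, with Km-level 10 uM D-luciferin and 10 uM ATP in 50 mM Tris acetate pH 7.5, 10 mM Mg acetate, 0.01% Tween-20, 0.05% BSA; 6-point qHTS titration about 60 µM downward; luminescence read.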
SMN2 splice enh: increases expression of the SMN2 splice variant; HEK293 SMN2-luciferase splicing reporter, luminescence, 30-36 h; Potency, µM (top dose mostly 46.1 µM), inactives show at the highest dose activity change, positive = activation, most hits filed as activators; 2.8% of 210,000 active; AID 1458; note: % of control where 0% means no effect; nearly all actives have a fitted effect of over 55% in size
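HEK293 cells carry an SMN2 […]–luciferase reporter in which exon 7 inclusion puts luciferase in frame. Cells were plated 10-12 h before compound addition, then incubated 30-36 h at 37C. ONE-Glo luminescence was read; sodium butyrate at 4.5 mM final served as control.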
The depositor's hits bear a star; ? = inconclusive; · = no result given; [ ] = remark or other dose. Calls come from the whole dose curve; as a rule, active = well fitted curve in the direction sought with a large enough effect; inconclusive = small, poorly fitted or top-dose-only effect, or another doubt; inactive = no such curve, though single readings can be large; an effect the other way counts as inactive or inconclusive. Potency is the fitted concentration of half-maximal effect.

SMILES | Luc counter | ELG1 genotox | NPC1 promoter act | Rab9 promoter act | FLuc counter | SMN2 splice enh
COc1ccc(S(=O)(=O)N2CCOC2CNC(=O)C(=O)NCc2cccnc2)cc1C (stereo unspecified) | · | 1% | ? | -3% | -2% | ·
CSC1=NSC2=NC(=O)/C(=C\c3cccs3)C(=N)N12 | -11% | ? | 3.5µM* | 1.4µM* | 9.5µM* | 0.5µM*
O=C(N/N=C/C1CC=CCC1)c1cc2ccccc2cc1O (stereo unspecified) | -1% | 4% | -1% | 2% | -82% | 19%
Cc1cn([C@H]2C[C@H](O)[C@@H](CO)O2)c(=O)[nH]c1=O | 0%[39.9 µM] | · | · | · | · | ·
Cc1ccc(-n2nnnc2SCC(=O)Nc2sc(C)c(C)c2C#N)cc1C | 2% | 0% | -3% | 2% | 0% | -11%
CCOC(=O)C1CCCN(c2ncnc3c2cnn3-c2ccc(Cl)cc2)C1 (stereo unspecified) | 2% | 6% | ? | ? | 12µM* | 27%
CC(=O)C1=C(C)N(CC2CC2)C(=O)N[C@H]1c1ccccc1 | -1% | 2% | -2% | -2% | 1% | -2%
COc1ccc(N2CCN(c3ncnc4c3cnn4-c3ccc(C)c(Cl)c3)CC2)cc1 | · | · | · | · | 5% | ·
OCc1nnc2c3ccccc3c(-c3ccccc3)nn12 | -5% | -1% | -1% | -3% | 1% | 3%
CC(=O)c1sc(NC(=O)c2ccc(C)c(C)c2)nc1C | -2% | 5% | 1.6µM* | 1.8µM* | 2.4µM* | 8.9µM*
COc1ccc2[nH]c(C(=O)NCCN3CCCCC3)cc2c1 | · | -1% | -1% | -2% | ? | ·
CCn1cc([N+](=O)[O-])c(C(=O)NCc2ccc3c(c2)OCO3)n1 | · | -1% | 2% | -1% | 3% | ·
Cn1ccc2cc(-c3csc(N4CCC(C(N)=O)CC4)n3)ccc21 | · | 3% | 2.8µM* | 1.3µM* | 12µM* | ·
Cc1c(Cc2ccccc2)c(=O)oc2cc(OCC(=O)N3CCC(C(=O)O)CC3)ccc12 | · | 4% | 0% | -6% | 21µM* | ·
O=C(Nc1ccc2c(c1)OCCO2)c1cccc(Cl)c1Cl | · | 2.6µM* | 3.5µM* | 1.6µM* | 7.6µM* | ·
COc1cccc(/C=C2\SC(=S)N(CCC(=O)NNC(=O)c3ccccc3OC)C2=O)c1 | · | -3% | 5% | -1% | -18% | ·
Nc1ccc(C(=O)OCc2nc3c(ccc4ccccc43)[nH]2)cc1 | -1% | ? | 25% | ? | 13µM* | 154%
CCn1c(C)nc2cc(C(=O)N/N=C/c3ccc(O)cc3)ccc21 | -4% | 9% | 1% | -3% | 15µM* | 21%
CCC(=O)NC(=S)Nc1cccc(NC(=O)c2ccc(Cl)cc2Cl)c1 | 1% | 0% | -14% | -8% | 12µM* | -7%
Cc1ccc(NC(=O)COC(=O)CN2C(=O)C3CCCCC3C2=O)cc1C (stereo unspecified) | · | 3% | 0% | -2% | · | ·
CCCCCCN(C(=O)CCCN1C(=O)NC(c2ccc([N+](=O)[O-])cc2)C(C(=O)OCc2ccccc2)=C1C)C(C)C(=O)NCCCC (stereo unspecified) | · | -2% | · | · | · | ·
CCOC(=O)C(=Cc1ccc(OCc2ccc([N+](=O)[O-])cc2)c(OC)c1)C(=O)OCC | 3% | -9% | -3% | -2% | 15µM* | -13%
CC(C)CN(CC(C)C)S(=O)(=O)N1CCC(C(=O)N2CCc3ccccc3C2)CC1 | 0% | -1% | -5% | -5% | 1% | -15%
O=C(N/N=C/c1ccccn1)c1ccc(Br)o1 | -8% | 5% | -4% | 0% | -22% | -12%
Cc1ccc(COC(=O)c2ccc3ccccc3n2)cc1 | · | 2% | 0% | 4% | 15µM* | ·
SMILES | Luc counter | ELG1 genotox | NPC1 promoter act | Rab9 promoter act | FLuc counter | SMN2 splice enh
O=C(NCC1CCCO1)C1CCN(S(=O)(=O)Cc2ccccc2)CC1 (stereo unspecified) | -1% | 1% | -1% | -1% | 1% | 16%
Cc1sc2c(c1C)c(=O)n(Cc1ccccc1)c(=O)n2CC(=O)N(C)c1ccccc1 | · | · | · | · | 1% | 9%
O=C1Nc2ccccc2/C1=N\N=C\c1ccc(O)c(O)c1 | · | ? | -5% | -15% | 24µM* | ·
COc1ccc(/C=N/Nc2cc(N3CCOCC3)ncn2)c(OC)c1 | · | 3% | 2% | 3% | -9% | ·
O=C(CSCCO)Nc1ccc(C2CCCCC2)cc1 | 0% | ? | -5% | -6% | 12µM* | -12%
CC1(C)Cc2c(sc(NC(=O)c3ccco3)c2C#N)CO1 | 1% | ? | 1.6µM* | 3.2µM* | 1.9µM* | ?
CS(=O)(=O)c1ccc2nc(NC(=O)c3ccc(NS(=O)(=O)c4cccc([N+](=O)[O-])c4)cc3)sc2c1 | · | -1% | -3% | 11% | 11µM* | ·
CCS(=O)(=O)c1ncc(Cl)c(C(=O)NCc2ccc(OC)cc2)n1 | · | · | · | · | 6% | ·
CCOC(=O)c1[nH]c(C)c(C(=O)Nc2ccccc2F)c1C | 2% | ? | -26% | -7% | ? | 5µM*
COc1ccc(OC)c(NC(=O)Nc2ccc3c(c2)OCO3)c1 | · | 0% | 4% | 8% | 27µM* | ·
O=C(c1cccs1)N1CCN(c2nc3ccccc3s2)CC1 | · | 1% | ? | 24% | 3% | ·
COc1ccccc1NC(=O)COC(=O)CNC(=O)c1ccc(OC)c(OC)c1 | -1% | 18µM* | 14% | 21% | -1% | 5µM*
CCCCNc1ncnc2c1cnn2-c1ccc(C)cc1C | 1% | 14% | -1% | -7% | -19% | -28%
O=C(c1cccc(S(=O)(=O)N2CCc3ccccc32)c1)N1CCN(c2ccccn2)CC1 | 1% | -21% | -6% | 18% | -2% | ?
O=C1C2C3C=CC(CC3)C2C(=O)N1c1ccc(Cl)cc1Cl (stereo unspecified) | · | -4% | 4% | 3% | 15µM* | ·
COc1ccc(-c2noc(CNC(=O)c3ccco3)n2)cc1 | · | · | · | · | 1% | -1%
CCOc1ccc(/C=C2\CCc3ccccc3C2=O)cc1 | · | ? | 2.8µM* | 1.1µM* | 0.3µM* | ·
CC(NC(=O)CSc1ccccc1)c1ccccc1 (stereo unspecified) | · | 2% | -3% | -1% | 2% | ·
CCCCNc1c(-c2cccc(-c3cc(C(C)=O)cs3)c2)nc2cc(C)ccn12 | · | -11% | 13% | 5% | 6µM* | ·
O=C(N/N=C/c1cn(-c2ccccc2)nc1-c1cc2ccccc2o1)c1c[nH]c2ccccc12 | -1% | ? | 1.8µM* | 1.4µM* | 1.9µM* | 4µM*
Cc1ccc(-n2ncc3c(N4CCCCCC4)ncnc32)cc1Cl | · | · | · | · | 0.43µM* | ·
Cc1ccccc1Nc1nc(N)nc(COC(=O)c2cccn2C)n1 | -3% | 16µM* | 3.5µM* | ? | 17µM* | 11µM*
Nc1c(N(Cc2ccco2)C(=O)c2cccc(Cl)c2)c(=O)[nH]c(=O)n1Cc1ccccc1 | · | -2% | 0% | -3% | -1% | ·
CSc1nsc(SCC(=O)Nc2ccc(C(C)=O)cc2)n1 | -2% | 8.2µM* | 24% | 15% | 21µM* | 13µM*

Bioassay records deposited in PubChem by National Center for Advancing Translational Sciences (NCATS).
